LmPK inh = blocks Leishmania mexicana pyruvate kinase activity; Q27686; 290,000 compounds, 0.37% hits; Potency, µM (top dose mostly 57.5 µM), for the others: at the highest dose activity change, negative = inhibition, actives largely listed as inhibitors; purified LmPK, Kinase-Glo ATP luminescence, 1 h; note: potency is the fitted concentration of half-maximal effect
Target sequence (Q27686 whole entry, looked up): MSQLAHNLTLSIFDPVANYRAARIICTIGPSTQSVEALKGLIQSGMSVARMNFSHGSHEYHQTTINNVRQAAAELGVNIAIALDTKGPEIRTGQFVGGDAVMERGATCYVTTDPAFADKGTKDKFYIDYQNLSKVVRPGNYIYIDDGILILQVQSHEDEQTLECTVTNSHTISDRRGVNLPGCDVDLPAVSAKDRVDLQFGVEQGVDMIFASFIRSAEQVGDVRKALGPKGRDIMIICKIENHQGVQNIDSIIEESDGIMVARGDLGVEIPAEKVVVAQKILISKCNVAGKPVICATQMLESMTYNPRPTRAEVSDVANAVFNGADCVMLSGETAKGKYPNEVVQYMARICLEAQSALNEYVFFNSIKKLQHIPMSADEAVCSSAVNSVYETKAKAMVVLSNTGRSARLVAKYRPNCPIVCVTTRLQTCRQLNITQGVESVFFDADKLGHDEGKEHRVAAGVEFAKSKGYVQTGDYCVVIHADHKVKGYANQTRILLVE
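In 50 mM imidazole pH 7.2 with 7 mM MgCl2, LmPK (0.1 nM) turned over PEP (0.5 mM) and ADP (0.1 mM) for 1 h at room temperature. Luciferase read-out of ATP.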
VACV Venus inh = inhibitors of vaccinia virus (Venus reporter) | Vaccinia virus Venus reporter expression, fluorescence | Potency, µM (titrated, usually from 36.5 µM), without a hit: at the highest dose activity change, negative = inhibition, actives largely listed as inhibitors | 330,000 compounds, 0.46% hits | AID 720580; calls by dose curve; tested in A549 cells; note: potency is the fitted concentration of half-maximal effect; nearly all actives have a fitted effect of over 30% in size
HCMV inh = human cytomegalovirus inhibition. activity change, negative = inhibition, % at 57.5 µM. HFF cells, HCMV-luciferase reporter, 72 h; stronger effect = lower value. 410,000 compounds, 4.5% hits. AID 1259415; in the data active = activity change below about -60%; inconclusive = no clear call, values can overlap the other calls; inactive = above about -39%
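HFF cells seeded 16 h at 37C, treated with compounds, infected with luciferase-reporter HCMV at MOI 1 PFU/cell; luciferase read at 72 h post infection, normalized to buffer-only and Salinomycin controls.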
Vaccinia mCherry = inhibitors of vaccinia virus infection (mCherry reporter signal). Vaccinia virus mCherry reporter infection, fluorescence. Potency, µM (doses to about 36.5 µM), for the others: at the highest dose activity change, negative = inhibition, hits mostly inhibitors. 310,000 compounds, 0.63% hits; calls by dose curve; tested in A549 cells; note: potency is the fitted concentration of half-maximal effect; nearly all actives have a fitted effect of over 35% in size
Tb PYK inh = blocks Trypanosoma brucei pyruvate kinase. TbPYK enzyme, Kinase-Glo Plus ATP luminescence, 45 min. Q57TT1. Potency, µM (top dose mostly 76.8 µM), for the others: at the top dose activity, negative = inhibition, most hits filed as inhibitors. AID 624173. 410,000 compounds, 0.12% hits; note: potency is the fitted concentration of half-maximal effect; nearly all actives have a fitted effect of over 50% in size
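ADP (130 uM final) triggers the TbPYK reaction after compound addition; incubation is 45 min at room temperature. Kinase-Glo Plus is then added and luminescence imaged. Normalized data are fitted to concentration-effect curves.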
Numbers without * were called inactive; ! = repeats disagree; [ ] = remark or other dose. The list is not random: actives were taken first. Their share in the collection is about 5%. Unless noted, calls come from the whole dose curve; as a rule, active = well fitted curve in the direction sought with a large enough effect; inconclusive = small, poorly fitted or top-dose-only effect, or another doubt; inactive = no such curve, though single readings can be large; an effect the other way counts as inactive or inconclusive. % is set by controls: 0 for no effect and ±100 for the full control effect.

`COc1ccc(Nc2oc(COc3ccc(OC)cc3)nc2C#N)cc1` gave LmPK inh 0%, HCMV inh -70* and Tb PYK inh -6%.
Cc1cccc(C)c1NS(=O)(=O)c1cc2c3c(c1)CC(=O)N3CCC2 was read as LmPK inh 9%, HCMV inh -65* and Tb PYK inh -16%.
O=C(/C=C/c1ccco1)Nc1ccc(F)cc1 was read as VACV Venus inh 0%, HCMV inh -11, Vaccinia mCherry 0% and Tb PYK inh 1%.
Screening COc1ccc(CCCNC(=O)C2(C)Cc3c(-c4ccc(NC(C)=O)cc4)ccnc3O2)cc1 (stereo not given) returned VACV Venus inh inconclusive, HCMV inh -7, Vaccinia mCherry -13% and Tb PYK inh -5%.
For Cc1cc(C)c(NC2=NCCS2)cc1C the results were VACV Venus inh -7%, HCMV inh -89*, Vaccinia mCherry -9% and Tb PYK inh 5%.
For COc1ccc(/C=C2\N=C(c3ccccc3Cl)NC2=O)cc1 the results were LmPK inh 0%, HCMV inh -73* and Tb PYK inh -1%.
For Oc1ccc(C=NNC(=S)Nc2ccccc2)nc1 the results were VACV Venus inh inconclusive, HCMV inh -97*, Vaccinia mCherry inconclusive and Tb PYK inh inconclusive.
Screening CC(C)(C)n1nc2c(c1NC(=O)Cc1cccs1)CSC2 returned LmPK inh 6%.
CCN(CC)CCCNC(=S)N(Cc1ccco1)Cc1cc2cc3c(cc2[nH]c1=O)OCCO3 was read as LmPK inh -3% and HCMV inh 9.
Screening C/C(=N\Nc1ccc([N+](=O)[O-])cc1)c1ccc(C#N)cc1 returned LmPK inh 1%, VACV Venus inh 0%, HCMV inh -18, Vaccinia mCherry -20% and Tb PYK inh -1%.
For COc1ccc2c(c1)CCc1c(C(=O)Nc3ccc(F)c(Cl)c3)noc1-2 the results were VACV Venus inh -3%, HCMV inh 64, Vaccinia mCherry -9% and Tb PYK inh 2%.
For Cc1ccc(C(=O)Nc2cc3ccccc3oc2=O)cc1 the results were LmPK inh 13µM*, VACV Venus inh -24%, HCMV inh -67*, Vaccinia mCherry -4% and Tb PYK inh inconclusive.
Screening O=C(Nc1ccc(N2CCCCC2)c(Cl)c1)c1cccnc1 returned LmPK inh 0%, VACV Venus inh 2%, HCMV inh -78*, Vaccinia mCherry 13µM* and Tb PYK inh 0%.
`Cc1ccccc1OCCn1cnc2c(N)ncnc21` gave LmPK inh 3%, VACV Venus inh -21%, HCMV inh -12 and Tb PYK inh 2%.
Screening Cn1c(-c2ccc3ccccc3n2)[n+](C)c2ccccc21 returned LmPK inh 5%, VACV Venus inh -7%[7.34 µM], HCMV inh -72*, Vaccinia mCherry -8%[7.34 µM] and Tb PYK inh 2%.
O=S(=O)(N[C@@H]1CC[C@H](CCNS(=O)(=O)c2ccccc2Cl)O[C@@H]1CO)c1ccccc1 was read as VACV Venus inh -7%, HCMV inh -2 and Vaccinia mCherry -15%.
Screening COc1ccc(-n2sc3ccc(F)cc3c2=O)cc1 returned VACV Venus inh inconclusive, HCMV inh -5, Vaccinia mCherry inconclusive and Tb PYK inh inconclusive.
`Cc1ccc(OCC(O)CN2CCC(Cc3ccccc3)CC2)c(C)c1` (stereo not given) gave LmPK inh -7%, HCMV inh -77* and Tb PYK inh -1%.
For O=C(CSc1nnnn1-c1ccccc1)Nc1ncc2c(n1)CC(c1ccco1)CC2=O (stereo not given) the results were LmPK inh 2%, VACV Venus inh -4%, HCMV inh 6 and Tb PYK inh -1%.
Screening CC(C)C(=O)Nc1nnc(CCN2CCOCC2)s1 returned LmPK inh -8%, HCMV inh 15 and Tb PYK inh -4%.
For COc1ccc(C(=O)/C(C#N)=N/Nc2ccccc2[N+](=O)[O-])cc1 the results were LmPK inh -3%, VACV Venus inh -15%, HCMV inh -10, Vaccinia mCherry inactive and Tb PYK inh -6%.

Assay outcomes deposited in PubChem by National Center for Advancing Translational Sciences (NCATS).
